Screening results (PubChem BioAssay)
KCNQ2 inh: KCNQ2 (rat) channel inhibition; CHO-K1 KCNQ2, FluxOR thallium flux, 20 min; hits give low values; B-score at 10 µM; 310,000 tested, 1.1% active;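 active = fluorescence ratio B-score at most minus 3 library SDs, with starting brightness B-score within 2 library SDs, cut at about -5.5 in these data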
KCNQ2 enhance: enhances the rat KCNQ2 potassium channel | B-score at 10 µM | 310,000 tested, 0.54% active | CHO-K1 KCNQ2, FluxOR thallium flux fluorescence; hits give high values | O88943;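 active = fluorescence ratio B-score at least 3 SD of library B-scores, with initial fluorescence B-score within 3 of them, cut at about 5.3 in these data; same plate scores as AID 2156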;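 also: B-score of peak minus minimum over baseline fluorescence ratio after K+ and Tl+ stimulus; positive B-score means potentiation of KCNQ2 with more thallium influx and brighter signal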
Kir21 confirm: confirmation of mouse Kir2.1 potassium channel inhibitors; shares compounds with KCNQ2 enhance; Kir2.1-expressing cells, FluxOR thallium flux fluorescence; hits give low values; Tl flux remaining, % of negative control (hits give low values), % at 10 µM; 2,300 tested, 41% active;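 active = Primary-screen hit whose thallium flux fell at least 3 control SD below untreated wells in both duplicates, with normal baseline fluorescence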
HEK293 ctr: parental HEK293 activity in Kir2.1 inhibitor counter-screen. AID 2105. FluxOR signal as % of negative control (100 = no effect), % at 10 µM. shares compounds with KCNQ2 enhance. parental HEK293 cells, FluxOR thallium flux fluorescence; 0% = unstimulated blank wells. 2,300 tested, 19% active;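 active = dye signal at least 3 control SD above or below untreated wells in both duplicates, raw fluorescence within 3, either direction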;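 also: percent is based on the flux ratio of peak minus minimum fluorescence over baseline F0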
CHO-K1 Tl ctr: alters thallium flux in parental CHO-K1 cells, KCNQ2 counter-screen | FluxOR thallium flux fluorescence; zero = vehicle mean+3SD, 100% = vehicle-minus-blank window | 1,200 tested, 43% active | AID 2282 | activity increase over 3SD of controls, % at 10 µM | shares compounds with KCNQ2 enhance;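 active = signal rise of at least 3 SD above the untreated control mean, in both duplicate wells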;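 also: counter screen of KCNQ2 potentiator hits so any rise reflects channel-independent effects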
KCNQ1 pot spec: selectivity of KCNQ2 potentiators: effect on human KCNQ1; shares compounds with KCNQ2 enhance; CHO KCNQ1 stable, FluxOR thallium flux fluorescence; beyond 3SD, as % of vehicle-control signal; activation over 3SD threshold, % at 10 µM; 1,200 tested, 28% active; AID 2283;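 active = fluorescence ratio rise of at least 3 SD of vehicle wells above their mean, in both replicate wells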
Target sequence (P51787 whole entry, looked up): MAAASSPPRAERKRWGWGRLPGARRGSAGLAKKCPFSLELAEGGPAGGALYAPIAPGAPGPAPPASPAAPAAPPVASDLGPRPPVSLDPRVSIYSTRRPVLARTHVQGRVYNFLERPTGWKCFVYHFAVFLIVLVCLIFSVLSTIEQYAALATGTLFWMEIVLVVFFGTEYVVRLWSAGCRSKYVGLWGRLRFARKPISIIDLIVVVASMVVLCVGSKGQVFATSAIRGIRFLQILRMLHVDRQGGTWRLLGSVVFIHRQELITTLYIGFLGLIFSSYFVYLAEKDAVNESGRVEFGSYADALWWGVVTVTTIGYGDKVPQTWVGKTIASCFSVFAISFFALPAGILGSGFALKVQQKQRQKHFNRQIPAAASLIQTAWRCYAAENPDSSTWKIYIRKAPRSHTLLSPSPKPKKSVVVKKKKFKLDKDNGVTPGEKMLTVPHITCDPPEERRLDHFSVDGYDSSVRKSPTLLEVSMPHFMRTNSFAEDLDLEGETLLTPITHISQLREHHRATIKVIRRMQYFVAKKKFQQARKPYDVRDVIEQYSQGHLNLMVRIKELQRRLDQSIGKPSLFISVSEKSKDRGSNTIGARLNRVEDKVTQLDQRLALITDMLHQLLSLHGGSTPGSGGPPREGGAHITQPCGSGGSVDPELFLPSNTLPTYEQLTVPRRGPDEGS
KCNQ2 pot confirm: confirmation of rat KCNQ2 potassium channel potentiators; shares compounds with KCNQ2 enhance; CHO-KCNQ2 cells, FluxOR thallium flux fluorescence; potentiation, less the hit threshold, % at 10 µM; 1,200 tested, 68% active; AID 2287;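 active = fluorescence ratio rising 3 SD or more over the vehicle control mean in both replicates, plus primary screen hit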;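 also: peak minus minimum thallium fluorescence divided by baseline after K/Tl stimulus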
Kir2-1 sel: mouse Kir2.1 off-target activity of KCNQ2 potentiators. shares compounds with KCNQ2 enhance. HEK293 Kir2.1, FluxOR thallium flux fluorescence. activity over 3SD threshold, % at 10 µM. 1,200 tested, 2% active;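 active = fluorescence ratio rise of at least 3 SD above the vehicle-control mean, seen in both replicates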
KCNQ2 W236L MoA: rat KCNQ2 W236L mutant potentiation by KCNQ2 potentiators. shares compounds with KCNQ2 enhance. CHO KCNQ2-W236L, automated patch clamp current. current increase over 3SD of negative controls (%), hits give high values, % at 25 µM. 940 tested, 10% active;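 active = current increase at least 3 SD of the untreated controls above them in both duplicate recordings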
Large screens that a line does not name were inactive (follow-up assays come after a bar, where shown). The list is not random: actives were taken first. Their share in the collection is about 1.6%.

CC(C)C[C@@H](CO)N1CCN(Cc2cccc(C#N)c2)CCC1=O	none (no result: KCNQ2 enhance)
Cc1sc2nc(C(C)C)nc(SCC(=O)NCc3ccco3)c2c1C	none | Kir21 confirm inactive | HEK293 ctr 218.0%
CC(C)c1nc(SCC(=O)N2CCCCCC2)c2c(=O)n(C)c(=O)n(C)c2n1	KCNQ2 enhance 17 | Kir21 confirm inactive | HEK293 ctr inactive | CHO-K1 Tl ctr 6.8 | KCNQ1 pot spec inactive | KCNQ2 pot confirm 54 | Kir2-1 sel inactive | KCNQ2 W236L MoA inactive
Cc1cccc(CSc2nnc(CCNC(=O)OC(C)(C)C)o2)c1	none (no result: KCNQ2 enhance) | Kir21 confirm 33% | HEK293 ctr inactive
C=CCNC(=S)NC(=O)c1ccc(C)c(Br)c1	KCNQ2 enhance 5.7 | Kir21 confirm inactive | HEK293 ctr inactive | CHO-K1 Tl ctr 22 | KCNQ1 pot spec inactive | KCNQ2 pot confirm inactive | Kir2-1 sel inactive
O=C(N/N=C1/C(=O)c2cccc3cccc1c23)c1ccc(Cl)cc1	KCNQ2 enhance 10.1 | Kir21 confirm inactive | HEK293 ctr 213.0% | CHO-K1 Tl ctr 46.0 | KCNQ1 pot spec 37.4 | KCNQ2 pot confirm 14.5 | Kir2-1 sel inactive | KCNQ2 W236L MoA inactive
COCCN(C(=O)c1ccccc1)c1nc(-c2ccc(OC)cc2)cs1	none (no result: KCNQ2 enhance)
CN(Cc1ccco1)C(=O)Cn1cc(S(=O)(=O)N2CCCC2)c(S(=O)(=O)N2CCCC2)c1	none
O=C1CCN(S(=O)(=O)c2ccc(Cl)cc2)CCN1	none (no result: KCNQ2 enhance)
Cn1c(N)c(C(=O)c2ccc(Cl)cc2)c(=O)n(C)c1=O	none
CCN(CC)c1ccc(NC(=O)c2cccc(F)c2)c(C)c1	KCNQ2 enhance 17 | Kir21 confirm inactive | HEK293 ctr inactive | CHO-K1 Tl ctr inactive | KCNQ1 pot spec inactive | KCNQ2 pot confirm 49 | Kir2-1 sel inactive | KCNQ2 W236L MoA inactive
COc1ccc(NC(=O)C2CC3CCC2C3)c(OC)c1 (stereo not given)	KCNQ2 enhance 9.81 | Kir21 confirm inactive | HEK293 ctr inactive | CHO-K1 Tl ctr 68.9 | KCNQ1 pot spec 57.5 | KCNQ2 pot confirm 60.7 | Kir2-1 sel inactive | KCNQ2 W236L MoA inactive
Cc1c(Cl)cn2c(=O)cc(CN3CCN(c4ccc(F)cc4)CC3)nc2c1Cl	none (no result: KCNQ2 enhance)
Cc1cc(C(=O)NNC(=O)c2ccc(C(F)(F)F)cc2)no1	none
Cc1cc2[nH]c3c(c[n+](C)c4ccccc34)c2cc1C	none (no result: KCNQ2 enhance) | Kir21 confirm inactive | HEK293 ctr inactive
COc1ccccc1NC(=O)c1nn(C)c(C(=O)Nc2ccccc2OC)c1[N+](=O)[O-]	none (no result: KCNQ2 enhance)
Cc1c(S(=O)(=O)N2CCN(c3cccc(C(F)(F)F)c3)CC2)c(=O)n(C)c(=O)n1C	KCNQ2 enhance 9.58 | Kir21 confirm inactive | HEK293 ctr inactive | CHO-K1 Tl ctr 5.5 | KCNQ1 pot spec 50.9 | KCNQ2 pot confirm inactive | Kir2-1 sel inactive
COc1ccc(C(CNC(=O)c2oc3cc(Br)ccc3c2C)N2CCCCC2)cc1 (stereo not given)	none (no result: KCNQ2 enhance)
CN(C)CCCNC(=O)/C(=C\c1ccc(-c2ccc(Br)cc2)o1)NC(=O)c1ccccc1	none (no result: KCNQ2 enhance)
CCn1c(SC/C=C/c2ccccc2)nnc1-c1cccs1	none (no result: KCNQ2 enhance) | Kir21 confirm 48% | HEK293 ctr inactive
CCN(CC(=O)Nc1ccccc1C(F)(F)F)C(=O)CN1C(=O)NC(C)(c2ccccc2)C1=O (stereo not given)	none
COc1ccc(C2c3ccsc3CCN2C(=O)C(C)(C)C)cc1 (stereo not given)	none (no result: KCNQ2 enhance)
CC1(C)C(=O)OC(/C=C/c2cccc([N+](=O)[O-])c2)C(C)(C)C1=O (stereo not given)	none (no result: KCNQ2 enhance)
O=S(=O)(c1ccccc1)N1CCNCC1	none (no result: KCNQ2 enhance)
CN(C)c1ccc(NC(=O)CN2C(=O)CC(c3ccccc3)=Nc3ccccc32)cc1	none
O=C(Oc1c(-c2ccccc2)oc2ccccc2c1=O)c1ccccc1	none (no result: KCNQ2 enhance)
COc1ccc(Br)cc1CN(C)CC(O)COc1ccc(Br)cc1 (stereo not given)	KCNQ2 inh -6.3 | Kir21 confirm 70% | HEK293 ctr inactive
Cc1cc(Cl)ccc1NC(=O)c1ccc2c(c1)CCN2S(C)(=O)=O	none
CC(CCc1ccc(O)cc1)NC1c2ccccc2-c2ccccc21 (stereo not given)	none | Kir21 confirm 33% | HEK293 ctr inactive
O=c1c2ccccc2nc(-c2ccc(Cl)cc2Cl)n1O	none
Cc1ccc([N+](=O)[O-])cc1NC(=O)CN(C(=O)c1ccccc1Cl)C1CCCCC1	none (no result: KCNQ2 enhance)
O=C(CCC1CCCCC1)NNC(=O)NC12CC3CC(CC(C3)C1)C2	KCNQ2 enhance 9.3 | Kir21 confirm inactive | HEK293 ctr inactive | CHO-K1 Tl ctr inactive | KCNQ1 pot spec inactive | KCNQ2 pot confirm 12 | Kir2-1 sel inactive | KCNQ2 W236L MoA inactive
CCn1c(N2CCN(S(=O)(=O)c3ccccc3C(F)(F)F)CC2)nc2ccccc21	none (no result: KCNQ2 enhance)
Cc1cccc(OCC(=O)Nc2ccccc2N2CCCC2)c1C	none (no result: KCNQ2 enhance)
Cc1ccccc1C(=O)c1cccn1CC(=O)NCC(C)c1ccccc1 (stereo not given)	none | Kir21 confirm 66% | HEK293 ctr inactive
Cc1cccc2sc(NNC(=O)c3cc(=O)c4ccccc4o3)nc12	none
O=C(Nc1ccccc1)Nc1nc(-c2ccc(F)cc2)cs1	none (no result: KCNQ2 enhance)
COc1ccc(-c2[nH]ncc2CNC(C)c2ccccc2Cl)cc1F (stereo not given)	none | Kir21 confirm 60.0% | HEK293 ctr inactive
CSc1nnc(NC(=O)c2nc(S(=O)(=O)Cc3ccccc3F)ncc2Cl)s1	KCNQ2 enhance 10 | CHO-K1 Tl ctr inactive | KCNQ1 pot spec inactive | KCNQ2 pot confirm 50 | Kir2-1 sel inactive | KCNQ2 W236L MoA 18%
C=CCSC1=C(C#N)C(c2ccccc2)CC(=O)N1 (stereo not given)	none
COC(=O)[C@H](Cc1ccccc1)NC(=O)N1CCN(c2ccc(F)cc2)CC1	none (no result: KCNQ2 enhance)
Cc1ccc(CNC(=O)Cn2ccc3cc(S(=O)(=O)N4CCCC4)ccc32)o1	none
Fc1ccc(Oc2cnns2)cc1	none
COc1ccc(Nc2c3c(nc4ccccc24)CCCC3)cc1OC	none
NC(=O)c1ccc(Cc2ncc(C(F)(F)F)cc2Cl)s1	none (no result: KCNQ2 enhance)
O=C(NCCCN1CCOCC1)c1cc(-c2ccc(F)cc2)no1	none (no result: KCNQ2 enhance)
CCCC1=Nc2cc(C(=O)N3CCCC3)ccc2Sc2ccc(C)cc21	none (no result: KCNQ2 enhance)
CC1CCCC(NC(=O)c2ccc(COc3ccccc3)o2)C1C (stereo not given)	none (no result: KCNQ2 enhance)
Nc1ncnc(Nc2c(F)cccc2F)n1	none (no result: KCNQ2 enhance)
CC(Nc1ccc2c(c1)OCCO2)C(=O)N1CCc2ccccc21 (stereo not given)	none
